According to PubChem BioAssay (NCI):
This is part of a sample that, as a whole, favours compounds with a hit. Of some 83,000 tested, about 20% had one in any assay.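 Note: values are percent growth. 100 is the growth of untreated cells, values between 100 and 0 indicate rising inhibition; between -100 and 0 indicates cell death.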 Activity calls are given as the source filed them.

tested on: SK-MEL-2 melanoma; experiment: NCI-60 one-dose screen, 48 h (100 = growth as untreated, 0 = no growth, -100 = all killed); details: 10 µM unless noted
Description: Growth inhibition of the SK-MEL-2 human tumor cell line is measured as a screen for anti-cancer activity. Cells are grown in 96 well plates and exposed to the test compound for 48 hours. Compounds are tested at a single concentration, which is 10^-5 M for most compounds. The reported endpoint is percent growth (GI% or GIPRCNT), where numbers from 0 - 100% represent growth inhibition, and numbers from -100% - 0 represent cell death. For example, a value of 40 represents 60% growth inhibition. A value of 0 means no net growth occurred over the course of the experiment. A value of -40 indicates 40% of cells at the beginning of the experiment died by the end of the experiment. A value of -100 means all cells are dead at the end of the experiment.
NCI-60 Human Tumor Cell Lines Screen was performed using the standard one-dose NCI protocol, which is described in more detail at https://dtp.cancer.gov/discovery_development/nci-60/default.htm.
Compounds with GIPRCNT values below 10 were considered active. Activity score was based on GIPRCNT using the following formula: […]
Score is 0 for GIPRCNT values of 100 or above, 50 for GIPRCNT values of 0, and 100 for GIPRCNT values of -100.

Structure (SMILES) | growth
O=c1c2cc(F)cc(Cl)c2sc2c(NCCCNCCO)nc3ccccc3c12 | 107% (inactive)
COc1cc2oc(-c3ccc(O)cc3)cc(=O)c2c(O)c1-c1c(OC)cc(O)c2c(=O)cc(-c3ccc(O)cc3)oc12 | 51.9% (inactive)
COc1cccc(-c2nn(-c3ccccc3)cc2-c2ccnc(N3CCOCC3)c2)c1 | 96.7% (inactive)
C=C(C)[C@@H]1CC[C@]2(N=C=O)CC[C@]3(C)[C@H](CC[C@@H]4[C@@]5(C)Cc6c([nH]c7ccccc67)C(C)(C)[C@@H]5CC[C@]43C)[C@@H]12 | 108% (inactive)
COC(=O)C(Cc1ccccc1)NC(=O)NC(=O)NC(=O)CI (stereo not given) | 94.9% (inactive)
CN1CCN(c2ccc(-c3cnc4c(-c5csc6ccccc56)cnn4c3)cc2)CC1 | -32.8% (active)
COc1ccc(-c2nc3sc(-c4ccccc4)cn3n2)cc1 | 59.1% (inactive)
COc1cc2cc(Oc3ccc(NC(=O)Nc4cccc(C(F)(F)F)c4)cc3)c(C)nc2cc1OCCN1CCOCC1 | 78.6% (inactive)
CCC(=O)Nc1ccc(-c2nc(-c3cccc(OC)c3)c(-c3ccnc(Br)c3)[nH]2)cc1 | 70.2% (inactive)
Cc1ccc(C(=O)NN2C(=O)CSC2c2cccc([N+](=O)[O-])c2)cn1 (stereo not given) | 100% (inactive)
CN1C(=O)CNC(=O)[C@H](NC(=O)c2nc3ccccc3cc2O)CSSC[C@H]1C(=O)NCCCc1nc2ccccc2cc1O | -12.5% (active)
O=C1COCCN1c1ccc(NCc2cn(C(=O)c3ccc(Cl)cc3)c3ccccc23)cc1 | 61.5% (inactive)
O=c1c2cc(F)ccc2sc2c(NCCO)nc3ccccc3c12 | 102% (inactive)
O=C(Nc1c2ccccc2nc2ccccc12)c1ccccc1CN1C(=O)c2ccccc2C1=O | 43% (inactive)
COc1cccc2c(=O)c3c(sc12)c(NCCCN)nc1ccccc13 | 103% (inactive)
O=C(/C=C/c1sc(Cl)nc1Cl)c1ccccc1 | 104% (inactive)
COc1ccc(C(=O)C(C)C)c2ccccc12 | 97.9% (inactive)
CCc1cccc2c3c(sc12)C(c1ccc(F)cc1)C(C#N)=C(N)O3 (stereo not given) | 57% (inactive)
c1ccc(-c2nc3sc(-c4ccccc4)cn3n2)cc1 | 94.7% (inactive)
O=C(/C=C/c1sc(Cl)nc1Cl)c1ccc(F)cc1 | 95.5% (inactive)

Structure (SMILES) | growth
Cn1cc(-c2ccc3cc(-c4ccc(CC(=O)Nc5cc(C(C)(C)C)nn5C)cc4)cnc3c2)cn1 | -38.4% (active)
COc1ccc(-c2cnc3ccccc3n2)cc1 | 112% (inactive)
COc1ccc(S(=O)(=O)n2cc(C3OC(c4cc(OC)c(OC)c(OC)c4)=NN3C(C)=O)c3ccccc32)cc1OC (stereo not given) | 95.5% (inactive)
Cc1nc(/N=C(\N)NC(=O)Nc2ccccc2Cl)sc1C | 45.6% (inactive)
CC/C=C\C[C@@H]1C/C=C2/C(=O)C=C[C@H]2C/C=C\CCCC(=O)O1 | -39.2% (active)
O=c1c2cccc(Cl)c2sc2c(NCCCNCCO)nc3ccccc3c12 | 104% (inactive)
Cc1cccc2c(=O)c3c(sc12)c(NCc1ccccc1)nc1ccccc13 | 101% (inactive)
COc1ccc(C(=O)n2nc(-c3ccccc3)nc2N)cc1OC | 103% (inactive)
O=[N+]([O-])c1ccc(Cl)c(-c2cc(CCCCO)on2)c1 | 118% (inactive)
COc1cc(CNS(=O)(=O)c2ccc(C)cc2)ccc1OCc1cn(-c2ccccc2)nn1 | 102% (inactive)
O=C(CCc1nnc(-c2c(Cl)cccc2Cl)o1)c1nc2ccccc2[nH]1 | 59.4% (inactive)
NC1=NC(c2cccc(Br)c2)c2sc3ccc(Cl)cc3c2N1 (stereo not given) | 108% (inactive)
COc1cc(C(=O)c2cnc(-c3cccc4[nH]ccc34)[nH]2)cc(OC)c1OC | 39.9% (inactive)
S=C(c1cccs1)N1CCN(c2cccc(Cl)c2)CC1 | 99% (inactive)
Cc1ccc(S(=O)(=O)Oc2ccc(NC(=O)c3ccc(Cl)cc3)cc2)cc1 | 99.8% (inactive)
CCCCCCNC(=O)Oc1ccc(/C(=C(\C)c2ccc(Cl)cc2)c2ccc(OCCN3CCCCC3)cc2)cc1 | 86.4% (inactive)
O=C(CSc1nccc(Nc2ccc(S(=O)(=O)Nc3nccs3)cc2)n1)c1ccc(C(F)(F)F)cc1 | 102% (inactive)
O=C(COc1ccc(/C=C2\Cc3ccc(Cl)cc3C2=O)cc1)Nc1nc2ccccc2s1 | 122% (inactive)
CCOC(=O)C1=C(N)Oc2c(sc3c(C)cccc23)C1c1ccc(Cl)cc1 (stereo not given) | 46.6% (inactive)
COc1ccc(CN2c3ccccc3CCc3ccccc32)cc1F | 27.2% (inactive)
